Measurements as given in PubChem BioAssay AID827 (SRMLSC, 2007).
In all, about 140,000 compounds went through this assay and about 1,700 (1.2%) were called active. Shown is part of a subset that was picked to be rich in actives. Values without a mark were called inactive.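 How the source made its calls: active means viability at or below a set limit, 4 SD under the median of all tested compounds (cut at about 3.7% in these data); inactive means the rest.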

Test: viability loss in PTEN-deleted colon tumor cells – cell-based, HCT116, CellTiter-Glo, primary screen (AID 827);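 further: PTEN knockout HCT116 line with beta catenin targeted HCT116 as companion control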
Conditions: HCT116 PTEN-null viability, 60 h, at 10 µM, stronger effect = lower value

SMILES	viability
Cc1[nH]n(-c2ccc(Cl)cc2)c(=O)c1/C=N/n1c(C)nc2ccccc2c1=O	33.6%
O=C(CC(=O)N/N=C\c1cccc(Cl)c1Cl)NCc1ccccc1	90.4%
Cc1cc(-c2n[nH]c(=S)n2/N=C/C(Br)=C/c2ccccc2)n[nH]1	1.39% (active)
S=C(NCc1ccc(Cl)cc1)NC12CC3CC(CC(C3)C1)C2	2.95% (active)
CSc1nc(N)c(C#N)c(-c2ccccc2Cl)c1C#N	86.3%
C=CCNC(=O)c1ccccc1NC(=O)c1ccc(Cl)c(S(=O)(=O)Nc2cccc(C)c2C)c1	55.4%
CN(C)S(=O)(=O)c1cc(NC(=O)CN2C(=O)NC3(CCCc4ccccc43)C2=O)ccc1Cl (stereo unspecified)	59.3%
Cc1ccc(C(=O)NCC2CCCO2)o1 (stereo unspecified)	101%
CCN1/C(=C/c2ccc3ccc(C)cc3[n+]2CC)Sc2ccccc21	2.61% (active)
Cc1ccc(/C=N\n2c(-c3ccccc3)n[nH]c2=S)s1	109%
O=C(c1c(Cl)nc2sccn12)N1CCCc2ccccc21	81.7%
COC(=O)c1ccc(C(=O)OC)c(NC(=S)N2CCN(c3cc(Cl)ccc3C)CC2)c1	90.3%
CCCCc1nc(NCCN)c(C#N)c2c1CSC(C)(C)C2	2.15% (active)
O=C(CN1C(=O)C2C3CCC(C3)C2C1=O)Oc1ccc2ccccc2c1 (stereo unspecified)	86%
CCCC(O)(CCC)C(=O)NN(C(=O)CCl)c1cccc(C)c1	32.7%
Cc1cccc(C(=O)OCC(=O)Nc2sc3c(c2C#N)CCC3)c1	95.8%
O=C(Cn1c(-c2ccccn2)nc2ccccc21)NCCN1CCOCC1	102%
COc1ccc(NC(=O)c2nc(-n3nc(C)cc3C)ccc2Cl)cc1Cl	72.5%
Cc1cc(C)c2nc(SCCC#N)nc(C)c2c1	109%
COC(=O)N/N=C/c1ccc(-c2ccc(Cl)c(Cl)c2)o1	68.4%
CC(=O)NC1=NN(C(C)=O)C(C)(CCS(=O)(=O)c2ccc(Cl)c(Cl)c2)S1 (stereo unspecified)	94.7%
O=C(/C=C/c1ccc(Cl)cc1Cl)c1cccnc1	0.59% (active)
CCn1c(/C=N/NC(=O)c2ccc(OC)cc2)nc2ccccc21	14.3%
O=c1[nH]n(-c2cccc(Cl)c2)c2ncccc12	95.2%
CC1=CC(C)(C)Nc2ccc(OC(=O)CN3C(=O)C4CCCCC4C3=O)cc21 (stereo unspecified)	0.76% (active)
COc1ccc(/C(N)=N/OC(=O)CCCc2ccccc2)cc1	94.9%
